Binding signal data for one sequence are collected here from article PMC7862700, “An all-to-all approach to the identification of sequence-specific readers for epigenetic DNA modifications on cytosine”.

What all share (assay): DAPPL (digital affinity profiling via proximity ligation, sequencing); 10 mM Tris-HCl pH 7.5, 50 mM NaCl, 1 mM DTT, 4% glycerol, room temperature, 30 min; GST-TFs on glutathione beads, 16-mer random dsDNA library, 0.1% formaldehyde crosslink after washing; high values mean tight binding
Test [1] has as its target T1, FLI1 (Homo sapiens, UniProt Q01543 1-452).
T1 sequence: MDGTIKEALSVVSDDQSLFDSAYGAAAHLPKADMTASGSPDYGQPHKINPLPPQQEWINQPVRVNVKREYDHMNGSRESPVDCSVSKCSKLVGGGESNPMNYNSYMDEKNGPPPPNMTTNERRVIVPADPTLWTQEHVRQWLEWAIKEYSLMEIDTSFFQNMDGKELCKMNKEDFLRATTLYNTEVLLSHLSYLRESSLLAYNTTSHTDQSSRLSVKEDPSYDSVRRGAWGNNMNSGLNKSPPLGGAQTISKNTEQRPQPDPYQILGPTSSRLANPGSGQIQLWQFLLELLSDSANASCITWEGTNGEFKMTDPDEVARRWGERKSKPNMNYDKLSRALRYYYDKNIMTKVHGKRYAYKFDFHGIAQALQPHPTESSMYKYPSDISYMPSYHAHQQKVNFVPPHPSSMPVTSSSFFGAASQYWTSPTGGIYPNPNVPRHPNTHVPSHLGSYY
To be noted: protein: recombinant; tags: N-terminal GST; dsDNA, one strand shown. In outline:
(§1)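 Pools of DNA-barcoded human transcription factors, expressed in yeast as GST fusions on glutathione beads and combined with a tag-only sample, were incubated with 200 nmole of a 16-mer random double-stranded DNA library. Incubation took 30 min at room temperature in Tris/NaCl/DTT/glycerol buffer and was followed by washing, 0.1% formaldehyde crosslinking, proximity ligation (BsaI/T4 ligase, 1 h, 37 °C), PCR amplification and sequencing on an Illumina NextSeq500. Binding signal is the ratio of a hexamer's read frequency for a factor to its frequency for the tag-only sample.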

Test [2] has as its target T2, ELK1 (Homo sapiens, UniProt P19419 1-428).
T2 sequence: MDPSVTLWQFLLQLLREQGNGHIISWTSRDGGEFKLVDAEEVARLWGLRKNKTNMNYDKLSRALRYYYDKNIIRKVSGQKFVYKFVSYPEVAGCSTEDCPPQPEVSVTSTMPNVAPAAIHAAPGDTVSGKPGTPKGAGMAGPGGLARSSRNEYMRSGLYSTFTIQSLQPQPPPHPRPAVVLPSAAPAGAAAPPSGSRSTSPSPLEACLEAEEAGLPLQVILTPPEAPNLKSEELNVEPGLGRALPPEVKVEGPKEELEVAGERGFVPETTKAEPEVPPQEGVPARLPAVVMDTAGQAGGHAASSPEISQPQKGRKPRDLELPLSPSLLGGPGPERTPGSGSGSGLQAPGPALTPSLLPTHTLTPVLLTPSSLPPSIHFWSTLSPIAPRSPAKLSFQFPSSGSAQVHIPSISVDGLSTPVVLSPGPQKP
As to conditions: protein: recombinant; tags: N-terminal GST; dsDNA, one strand shown. The procedure, abridged: as §1

Test [3] concerns the target T3, GABPA (Homo sapiens, UniProt Q06546 1-454).
T3 sequence: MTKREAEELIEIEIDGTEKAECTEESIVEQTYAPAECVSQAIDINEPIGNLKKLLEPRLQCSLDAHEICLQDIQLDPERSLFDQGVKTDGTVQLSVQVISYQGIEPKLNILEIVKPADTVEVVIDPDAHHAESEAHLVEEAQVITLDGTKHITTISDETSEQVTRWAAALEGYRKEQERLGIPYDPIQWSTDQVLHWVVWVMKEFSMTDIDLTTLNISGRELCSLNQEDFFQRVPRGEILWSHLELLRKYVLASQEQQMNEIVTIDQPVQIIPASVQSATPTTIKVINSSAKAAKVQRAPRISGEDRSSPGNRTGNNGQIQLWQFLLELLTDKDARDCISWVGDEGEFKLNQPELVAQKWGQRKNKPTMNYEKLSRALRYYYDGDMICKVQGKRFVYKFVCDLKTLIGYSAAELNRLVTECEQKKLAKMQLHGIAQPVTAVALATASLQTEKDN
To be noted: protein: recombinant; tags: N-terminal GST; dsDNA, one strand shown. In outline:
as §1

Test [4] deals with ELF1 (Homo sapiens, UniProt P32519 1-619). To be noted: protein: recombinant; tags: N-terminal GST; dsDNA, one strand shown. In outline: as §1
Test [5] concerns the target T4, EHF (Homo sapiens, UniProt Q9NZC4 1-300).
T4 sequence: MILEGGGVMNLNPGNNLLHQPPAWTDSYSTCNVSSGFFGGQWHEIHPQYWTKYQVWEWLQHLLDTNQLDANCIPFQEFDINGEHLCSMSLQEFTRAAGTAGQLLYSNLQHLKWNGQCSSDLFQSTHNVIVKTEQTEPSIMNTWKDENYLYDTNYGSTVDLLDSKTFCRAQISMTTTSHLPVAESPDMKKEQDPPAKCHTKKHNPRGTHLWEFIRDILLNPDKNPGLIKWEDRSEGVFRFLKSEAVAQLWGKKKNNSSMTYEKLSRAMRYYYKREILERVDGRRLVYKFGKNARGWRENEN
As to conditions: protein: recombinant; tags: N-terminal GST; dsDNA, one strand shown. The procedure, abridged:
as §1

Test [6] deals with T5, ELK3 (Homo sapiens, UniProt P41970 1-407).
T5 sequence: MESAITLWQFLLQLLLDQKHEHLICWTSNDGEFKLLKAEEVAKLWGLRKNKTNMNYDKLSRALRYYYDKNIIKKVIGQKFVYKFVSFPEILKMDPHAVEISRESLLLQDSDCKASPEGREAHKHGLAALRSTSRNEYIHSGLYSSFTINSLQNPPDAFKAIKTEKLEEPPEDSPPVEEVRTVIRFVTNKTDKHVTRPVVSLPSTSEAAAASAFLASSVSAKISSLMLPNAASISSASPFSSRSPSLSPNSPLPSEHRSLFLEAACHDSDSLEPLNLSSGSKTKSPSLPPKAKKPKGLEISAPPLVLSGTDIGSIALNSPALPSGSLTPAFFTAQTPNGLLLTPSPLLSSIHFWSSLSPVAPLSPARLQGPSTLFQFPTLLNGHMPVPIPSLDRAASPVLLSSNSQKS
As to conditions: protein: recombinant; tags: N-terminal GST; dsDNA, one strand shown. The procedure, abridged: as §1

Test [7] has as its target T6, FEV (Homo sapiens, UniProt Q99581 1-238).
T6 sequence: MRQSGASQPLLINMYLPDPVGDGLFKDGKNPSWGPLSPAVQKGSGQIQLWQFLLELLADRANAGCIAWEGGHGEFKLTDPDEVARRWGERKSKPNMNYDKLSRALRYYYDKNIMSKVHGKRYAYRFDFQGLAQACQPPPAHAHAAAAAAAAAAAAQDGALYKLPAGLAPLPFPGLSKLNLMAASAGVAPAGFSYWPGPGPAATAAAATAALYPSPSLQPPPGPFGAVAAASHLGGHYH
To be noted: protein: recombinant; tags: N-terminal GST; dsDNA, one strand shown. The procedure, abridged: as §1

Test [8] deals with ETV5 (Homo sapiens, UniProt P41161 1-510). To be noted: protein: recombinant; tags: N-terminal GST; dsDNA, one strand shown. In outline:
as §1

Test [9] has as its target HSF1 (Homo sapiens, UniProt Q00613 1-529). As to conditions: protein: recombinant; tags: N-terminal GST; chain copies: 3; dsDNA, one strand shown. In outline: as §1
Test [10] deals with T7, SPIC (Homo sapiens, UniProt Q8N5J4 1-248).
T7 sequence: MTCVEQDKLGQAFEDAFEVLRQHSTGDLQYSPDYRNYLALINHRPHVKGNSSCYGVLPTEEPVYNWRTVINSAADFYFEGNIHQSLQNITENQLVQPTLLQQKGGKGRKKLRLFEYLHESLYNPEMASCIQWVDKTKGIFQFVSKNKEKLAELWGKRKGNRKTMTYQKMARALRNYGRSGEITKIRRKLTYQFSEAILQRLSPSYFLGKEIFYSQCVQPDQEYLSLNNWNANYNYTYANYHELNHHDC
To be noted: protein: recombinant; tags: N-terminal GST; dsDNA, one strand shown. The procedure, abridged:
as §1

The target of test [11] is ELF4 (Homo sapiens, UniProt Q99607 1-663). To be noted: protein: recombinant; tags: N-terminal GST; dsDNA, one strand shown. The procedure, abridged: as §1
Test [12] deals with T8, ELK4 (Homo sapiens, UniProt P28324-2 1-405).
T8 sequence: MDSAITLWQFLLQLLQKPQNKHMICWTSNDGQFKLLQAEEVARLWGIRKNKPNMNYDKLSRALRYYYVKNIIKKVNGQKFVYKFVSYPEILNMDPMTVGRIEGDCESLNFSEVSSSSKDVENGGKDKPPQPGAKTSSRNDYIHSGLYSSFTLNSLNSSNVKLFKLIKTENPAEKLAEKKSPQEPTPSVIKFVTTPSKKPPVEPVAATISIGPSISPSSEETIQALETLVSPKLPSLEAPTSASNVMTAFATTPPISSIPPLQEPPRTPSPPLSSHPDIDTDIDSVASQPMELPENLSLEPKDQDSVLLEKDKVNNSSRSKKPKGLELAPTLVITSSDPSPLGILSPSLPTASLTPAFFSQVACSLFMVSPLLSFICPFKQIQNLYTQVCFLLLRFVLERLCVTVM
As to conditions: protein: recombinant; tags: N-terminal GST; dsDNA, one strand shown. In outline: as §1

The target of test [13] is T9, ETV2 (Homo sapiens, UniProt O00321 1-342).
T9 sequence: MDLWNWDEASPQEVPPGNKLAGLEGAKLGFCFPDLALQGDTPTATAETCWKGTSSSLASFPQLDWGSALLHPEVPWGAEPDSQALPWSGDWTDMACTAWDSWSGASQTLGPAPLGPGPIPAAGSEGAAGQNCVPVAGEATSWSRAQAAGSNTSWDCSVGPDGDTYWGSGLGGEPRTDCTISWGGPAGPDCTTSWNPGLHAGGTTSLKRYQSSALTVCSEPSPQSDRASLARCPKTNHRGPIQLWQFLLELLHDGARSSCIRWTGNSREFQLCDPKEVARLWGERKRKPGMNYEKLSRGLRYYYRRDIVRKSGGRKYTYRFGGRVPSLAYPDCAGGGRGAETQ
As to conditions: protein: recombinant; tags: N-terminal GST; dsDNA, one strand shown. The procedure, abridged: as §1

Test [14] addresses T10, ELF3 (Homo sapiens, UniProt P78545 1-371).
T10 sequence: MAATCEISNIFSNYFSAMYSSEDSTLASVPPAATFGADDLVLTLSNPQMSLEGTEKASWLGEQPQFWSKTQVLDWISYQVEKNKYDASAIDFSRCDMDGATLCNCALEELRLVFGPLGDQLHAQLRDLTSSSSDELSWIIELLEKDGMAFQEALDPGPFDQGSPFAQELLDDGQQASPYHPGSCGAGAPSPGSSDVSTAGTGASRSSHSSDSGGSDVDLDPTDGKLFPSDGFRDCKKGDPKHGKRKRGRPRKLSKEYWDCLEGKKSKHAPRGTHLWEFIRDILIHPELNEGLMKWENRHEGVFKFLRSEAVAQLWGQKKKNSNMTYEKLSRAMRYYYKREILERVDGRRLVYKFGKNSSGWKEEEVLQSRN
To be noted: protein: recombinant; tags: N-terminal GST; dsDNA, one strand shown. In outline:
as §1

The target in test [15] is CRX (Homo sapiens, UniProt O43186 1-299). To be noted: protein: recombinant; tags: N-terminal GST; dsDNA, one strand shown. In outline:
as §1

Test [16] concerns the target ETV1 (Homo sapiens, UniProt P50549 1-477). As to conditions: protein: recombinant; tags: N-terminal GST; dsDNA, one strand shown. In outline: as §1

Sequence of ELF1 (P32519 whole entry): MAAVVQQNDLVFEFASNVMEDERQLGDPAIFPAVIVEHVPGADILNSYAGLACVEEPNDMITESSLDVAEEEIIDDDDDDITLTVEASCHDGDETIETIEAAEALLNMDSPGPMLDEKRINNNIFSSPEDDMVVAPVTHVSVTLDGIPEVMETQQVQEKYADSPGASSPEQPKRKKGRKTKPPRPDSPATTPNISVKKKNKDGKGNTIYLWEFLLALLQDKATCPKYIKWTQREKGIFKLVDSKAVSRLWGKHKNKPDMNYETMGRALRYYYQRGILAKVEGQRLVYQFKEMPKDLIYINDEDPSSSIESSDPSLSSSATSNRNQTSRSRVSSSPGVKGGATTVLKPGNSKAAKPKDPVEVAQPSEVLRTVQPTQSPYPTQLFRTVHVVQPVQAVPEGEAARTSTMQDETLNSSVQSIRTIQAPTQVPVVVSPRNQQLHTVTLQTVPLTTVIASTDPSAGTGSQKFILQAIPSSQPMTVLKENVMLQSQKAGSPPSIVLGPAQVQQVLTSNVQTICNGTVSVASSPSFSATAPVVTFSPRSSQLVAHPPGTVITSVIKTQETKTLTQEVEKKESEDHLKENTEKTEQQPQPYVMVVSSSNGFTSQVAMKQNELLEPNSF
Sequence of ETV5 (P41161 whole entry): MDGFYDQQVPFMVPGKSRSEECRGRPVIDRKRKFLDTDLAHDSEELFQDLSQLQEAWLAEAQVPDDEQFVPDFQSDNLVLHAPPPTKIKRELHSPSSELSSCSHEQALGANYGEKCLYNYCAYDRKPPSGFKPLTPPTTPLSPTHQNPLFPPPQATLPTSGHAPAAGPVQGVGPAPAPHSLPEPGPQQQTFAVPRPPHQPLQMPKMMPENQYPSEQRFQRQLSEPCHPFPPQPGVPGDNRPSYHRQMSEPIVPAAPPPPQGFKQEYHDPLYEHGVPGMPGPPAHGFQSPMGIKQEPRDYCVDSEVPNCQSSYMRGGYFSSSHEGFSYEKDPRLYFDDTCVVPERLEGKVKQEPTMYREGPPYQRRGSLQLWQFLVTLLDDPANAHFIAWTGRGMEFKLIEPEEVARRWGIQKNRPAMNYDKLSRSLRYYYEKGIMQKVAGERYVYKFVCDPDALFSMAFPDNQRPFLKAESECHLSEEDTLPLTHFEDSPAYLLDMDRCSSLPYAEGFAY
Sequence of ETV1 (P50549 whole entry): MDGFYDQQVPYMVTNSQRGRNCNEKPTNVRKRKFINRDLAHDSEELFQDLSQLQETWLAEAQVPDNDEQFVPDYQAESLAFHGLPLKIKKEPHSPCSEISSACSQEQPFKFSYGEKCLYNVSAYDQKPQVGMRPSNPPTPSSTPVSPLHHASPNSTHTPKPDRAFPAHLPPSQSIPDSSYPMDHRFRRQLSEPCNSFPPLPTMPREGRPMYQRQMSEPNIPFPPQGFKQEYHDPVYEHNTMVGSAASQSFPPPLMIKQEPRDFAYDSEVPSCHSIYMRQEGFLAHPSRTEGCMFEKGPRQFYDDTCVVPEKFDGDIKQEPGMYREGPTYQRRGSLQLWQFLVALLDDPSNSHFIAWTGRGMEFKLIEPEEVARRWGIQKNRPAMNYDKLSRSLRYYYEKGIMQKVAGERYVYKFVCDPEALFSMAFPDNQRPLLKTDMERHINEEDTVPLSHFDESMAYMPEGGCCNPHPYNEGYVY
Sequence of ELF4 (Q99607 whole entry): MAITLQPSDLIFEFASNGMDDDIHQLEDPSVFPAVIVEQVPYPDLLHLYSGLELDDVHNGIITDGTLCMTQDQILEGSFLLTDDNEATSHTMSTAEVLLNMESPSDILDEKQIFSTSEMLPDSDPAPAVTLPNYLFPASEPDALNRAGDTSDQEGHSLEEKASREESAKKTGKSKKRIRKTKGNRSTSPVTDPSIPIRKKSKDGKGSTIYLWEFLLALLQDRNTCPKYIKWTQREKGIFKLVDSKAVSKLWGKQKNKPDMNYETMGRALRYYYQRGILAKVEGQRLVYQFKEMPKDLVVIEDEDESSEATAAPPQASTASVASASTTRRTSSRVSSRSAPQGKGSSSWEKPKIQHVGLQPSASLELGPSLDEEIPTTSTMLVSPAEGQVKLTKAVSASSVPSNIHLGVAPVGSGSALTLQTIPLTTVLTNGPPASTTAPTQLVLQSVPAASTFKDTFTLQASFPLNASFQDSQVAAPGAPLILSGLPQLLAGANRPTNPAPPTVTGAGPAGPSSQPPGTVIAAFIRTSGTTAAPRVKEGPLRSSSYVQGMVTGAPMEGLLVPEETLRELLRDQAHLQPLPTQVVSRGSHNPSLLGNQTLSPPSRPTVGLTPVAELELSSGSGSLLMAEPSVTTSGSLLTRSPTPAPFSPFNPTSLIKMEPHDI
Sequence of HSF1 (Q00613 whole entry): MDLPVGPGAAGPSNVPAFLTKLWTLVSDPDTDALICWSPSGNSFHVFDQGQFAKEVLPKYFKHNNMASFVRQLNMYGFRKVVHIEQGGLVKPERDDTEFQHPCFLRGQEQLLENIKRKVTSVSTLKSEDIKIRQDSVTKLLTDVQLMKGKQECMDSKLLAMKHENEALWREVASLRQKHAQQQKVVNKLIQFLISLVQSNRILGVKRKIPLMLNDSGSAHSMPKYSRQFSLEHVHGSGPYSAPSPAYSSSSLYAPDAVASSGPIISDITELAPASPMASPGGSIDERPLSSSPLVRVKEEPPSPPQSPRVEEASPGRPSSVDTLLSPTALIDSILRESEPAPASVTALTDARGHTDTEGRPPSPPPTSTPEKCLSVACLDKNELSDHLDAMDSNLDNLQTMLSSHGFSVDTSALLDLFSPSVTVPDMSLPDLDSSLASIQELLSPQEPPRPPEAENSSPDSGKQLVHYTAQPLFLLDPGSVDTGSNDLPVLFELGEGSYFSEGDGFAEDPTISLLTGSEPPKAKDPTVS
Sequence of CRX (O43186 whole entry): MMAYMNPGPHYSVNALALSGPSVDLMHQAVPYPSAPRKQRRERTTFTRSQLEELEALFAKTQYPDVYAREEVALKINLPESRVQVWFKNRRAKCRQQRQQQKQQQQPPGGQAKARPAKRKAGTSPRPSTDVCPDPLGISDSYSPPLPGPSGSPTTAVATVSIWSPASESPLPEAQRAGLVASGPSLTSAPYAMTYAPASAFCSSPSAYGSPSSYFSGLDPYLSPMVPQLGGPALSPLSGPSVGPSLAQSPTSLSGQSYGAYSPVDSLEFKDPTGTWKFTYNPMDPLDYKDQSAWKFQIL

Take TGAGCT: the binding signal was 1.15 fold enrichment (6-mer frequency, TF over GST control) in [1]; 1.08 fold enrichment (6-mer frequency, TF over GST control) in test [2]; 1.05 fold enrichment (6-mer frequency, TF over GST control) in test [3]; 1.02 fold enrichment (6-mer frequency, TF over GST control) in test [4]; 1.16 fold enrichment (6-mer frequency, TF over GST control) in test [5]; 1.05 fold enrichment (6-mer frequency, TF over GST control) in test [6]. Further, the binding signal in test [7] is 1.09 fold enrichment (6-mer frequency, TF over GST control); in test [8], 1.07 fold enrichment (6-mer frequency, TF over GST control); in test [9] it was 1.06 fold enrichment (6-mer frequency, TF over GST control); in [10] it was 1.03 fold enrichment (6-mer frequency, TF over GST control); in [11], 1.1 fold enrichment (6-mer frequency, TF over GST control); in test [12], 1.17 fold enrichment (6-mer frequency, TF over GST control). Also, the binding signal in test [13] was 1.19 fold enrichment (6-mer frequency, TF over GST control); in test [14], 1.23 fold enrichment (6-mer frequency, TF over GST control); in [15] it was 1.35 fold enrichment (6-mer frequency, TF over GST control); in test [16], 1.09 fold enrichment (6-mer frequency, TF over GST control).
